# In PubChem BioAssay (Tox21):
# “And” between values parts separate entries of the source, which are not always exact repeats. Equal entries are not always repeated. Records with an inconclusive call do not appear. Where a call stands in place of a potency, no number is given. Some structures have more than one record in an assay (separate samples or runs), and their calls can disagree. The source made the active and inactive calls. Unless noted, calls come from the whole dose curve; as a rule, active = well fitted curve in the direction sought with a large enough effect in the repeat runs; inconclusive = weak or mixed curves; inactive = no such curve, though single readings can be large; an effect the other way counts as inactive or inconclusive.
# Assays:
# [1] = qHTS assay to identify small molecule agonists of the hypoxia (HIF-1) signaling pathway - cell viability counter screen (AID 1224844; calls by dose curve; note: nearly all actives have a fitted effect of over 50% in size; note: potency is the fitted concentration of half-maximal effect)
# In short: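 Tox21 10K compounds were added to HRE-bla ME-180 cells (0.5% dialyzed FBS) and incubated 17 hrs at 37C; ATP-based CellTiter-Glo luminescence then reported cell viability in the same wells.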
# [2] = qHTS assay to identify small molecule agonists of H2AX (AID 1224845; active = well fitted activation curve with a large enough effect in the signal ratio in the repeat runs, not every such curve was filed as active; the % refers to the signal ratio)
# In short: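 Wild-type CHO-K1 cells plated overnight, then exposed 3 hr at 37C to compounds at 15 concentrations (0.76% DMSO). Lysed, then HTRF anti-pH2AX(S139)-cryptate/anti-H2AX-d2 detection after 24 hr at room temperature; emissions 665 and 620 nm.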
# [3] = qHTS assay to identify small molecule agonists of the hypoxia (HIF-1) signaling pathway (AID 1224846; active = well fitted activation curve with a large enough effect in the signal ratio in the repeat runs, not every such curve was filed as active; the % refers to the signal ratio)
# In short: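 Steps: seed ME-180 HRE-bla cells (2,000/well, 0.5% dialyzed FBS); incubate 5 hrs at 37C; pin-transfer compounds or DMSO; incubate 17 hrs; add LiveBLAzer B/G substrate CCF4-AM; measure reporter activation by FRET.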
# [4] = qHTS assay to identify small molecule agonists of H2AX - cell viability counter screen (AID 1224847; calls by dose curve; note: nearly all actives have a fitted effect of over 30% in size; note: potency is the fitted concentration of half-maximal effect)
# In short: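 Cells plated first: CHO-K1, 1000 per well in 10% FBS medium, incubated overnight at 37C. Then 15-point compound titration added (final DMSO 0.76%) for 3 hr. Finally CellTiter-Glo added and luminescence read.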
# [5] = qHTS RealTime-Glo MT Cell Viability Assay in HepG2 cells - 24 hour (AID 1224867); note: nearly all actives have a fitted effect of over 50% in size
# In short: (§1)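 HepG2 suspension premixed with RealTime-Glo reagents is plated at 600 cells per well and left 5 h at 37 C/5% CO2. Compounds in DMSO then go in, and bioluminescence reflecting viable cell number is recorded over 40 h.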
# [6] = qHTS RealTime-Glo MT Cell Viability Assay in HEK293 cells - 32 hour (AID 1224868); note: nearly all actives have a fitted effect of over 50% in size; note: potency is the fitted concentration of half-maximal effect
# In short: (§2)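 Reads taken at 0, 8, 16, 24, 32 and 40 h from the same wells. HEK293 cells (600/well) carried RealTime-Glo reagents from seeding, with compound added after a 5 h settle at 37 C.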
# [7] = A CellTox Green Cytotoxicity Assay to monitor cytotoxicity in HEK293 cells - 0 hour (AID 1224869); note: nearly all actives have a fitted effect of over 50% in size
# In short: (§3)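 Cytotoxicity was tracked continuously in HEK293 cells by a DNA-binding dye excluded from viable cells. Compounds were transferred in DMSO 5 h after seeding; fluorescence was recorded at intervals up to 40 h.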
# [8] = qHTS RealTime-Glo MT Cell Viability Assay in HepG2 cells - 40 hour (AID 1224870); note: nearly all actives have a fitted effect of over 50% in size; note: potency is the fitted concentration of half-maximal effect
# In short: (§4)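 HepG2 cells mixed with RealTime-Glo MT reagents (NanoLuc plus cell-permeant prosubstrate) were seeded at 600 cells/well, incubated 5 h at 37 C/5% CO2, then pinned with compounds in DMSO; nonlytic luminescence tracked viability during 40 h treatment.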
# [9] = A CellTox Green Cytotoxicity Assay to monitor cytotoxicity in HEK293 cells - 40 hour (AID 1224871); note: nearly all actives have a fitted effect of over 45% in size; note: potency is the fitted concentration of half-maximal effect
# In short: as §3
# [10] = qHTS RealTime-Glo MT Cell Viability Assay in HEK293 cells - 16 hour (AID 1224872); note: nearly all actives have a fitted effect of over 50% in size; note: potency is the fitted concentration of half-maximal effect
# In short: as §2
# [11] = qHTS RealTime-Glo MT Cell Viability Assay in HepG2 cells - 8 hour (AID 1224873); note: nearly all actives have a fitted effect of over 55% in size; note: potency is the fitted concentration of half-maximal effect
# In short: as §4
# [12] = qHTS RealTime-Glo MT Cell Viability Assay in HEK293 cells - 40 hour (AID 1224874); conditions: RealTime-Glo luminescence; max response: stronger effect = lower value; note: nearly all actives have a fitted effect of over 50% in size; note: potency is the fitted concentration of half-maximal effect
# In short: (§5)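 Nonlytic bioluminescent viability monitoring. HEK293 at 600 cells/well with reagent; 5 h settle; compound transfer by pintool; plates held at 37 C and read at set time points.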
# [13] = A CellTox Green Cytotoxicity Assay to monitor cytotoxicity in HEK293 cells - 24 hour (AID 1224875); note: nearly all actives have a fitted effect of over 45% in size; note: potency is the fitted concentration of half-maximal effect
# In short: as §3
# [14] = A CellTox Green Cytotoxicity Assay to monitor cytotoxicity in HepG2 cells - 16 hour (AID 1224876); note: nearly all actives have a fitted effect of over 45% in size; note: potency is the fitted concentration of half-maximal effect
# In short: (§6)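 Real-time, homogeneous cytotoxicity readout: dead-cell DNA staining by CellTox Green in HepG2 monolayers, fluorescence measured at timed intervals up to 40 h of continuous compound exposure.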
# [15] = qHTS RealTime-Glo MT Cell Viability Assay in HepG2 cells - 32 hour (AID 1224877); note: nearly all actives have a fitted effect of over 55% in size; note: potency is the fitted concentration of half-maximal effect
# In short: as §1
# [16] = A CellTox Green Cytotoxicity Assay to monitor cytotoxicity in HepG2 cells - 24 hour (AID 1224878); note: nearly all actives have a fitted effect of over 45% in size; note: potency is the fitted concentration of half-maximal effect
# In short: as §6
# [17] = A CellTox Green Cytotoxicity Assay to monitor cytotoxicity in HepG2 cells - 40 hour (AID 1224879); note: nearly all actives have a fitted effect of over 40% in size; note: potency is the fitted concentration of half-maximal effect
# In short: as §6
# [18] = qHTS RealTime-Glo MT Cell Viability Assay in HEK293 cells - 0 hour (AID 1224880)
# In short: as §5
# [19] = qHTS assay to identify small molecule antagonists of the estrogen related receptor (ERR) signaling pathway from Tox21 library (AID 1224848); note: nearly all actives have a fitted effect of over 50% in size; note: potency is the fitted concentration of half-maximal effect
# In short: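 Cells: ERR line, 2,000/well; 6 h preincubation 37 C/5% CO2. Cpd in DMSO via pin tool; 18 h, 37 C. ONE-Glo, 30 min RT, luminescence.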
# [20] = qHTS assay to identify small molecule agonists of the estrogen related receptor (ERR) signaling pathway from Tox21 library (AID 1224849; calls by dose curve; note: nearly all actives have a fitted effect of over 15% in size); conditions: ERR reporter cell line, ONE-Glo luciferase, 18 h
# In short: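 Agonist signal is luciferase luminescence from an ERR reporter cell line treated 18 h at 37 C with DMSO-dissolved compounds, read 30 min after ONE-Glo addition at room temperature.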
smiles,measurement,setting,value
ClCCl,Potency,[1],inactive
same,Potency,[2],inactive
same,Potency,[3],inactive
same,Potency,[4],inactive
same,Potency,[5],inactive
same,Potency,[6],inactive
same,Potency,[7],inactive
same,Potency,[8],inactive
same,Potency,[9],inactive
same,Potency,[10],inactive
same,Potency,[11],inactive
same,max response,[12],10.5% (inactive)
same,Potency,[13],inactive
same,Potency,[14],inactive
same,Potency,[15],inactive
same,Potency,[16],inactive
same,Potency,[17],inactive
same,Potency,[18],inactive
CCC(CC)C(C)CCOC(C)=O (stereo not drawn),Potency,[1],inactive
same,Potency,[2],inactive
same,Potency,[3],inactive
same,Potency,[4],inactive
same,Potency,[5],inactive
same,Potency,[6],inactive
same,Potency,[7],inactive
same,Potency,[8],inactive
same,Potency,[9],inactive
same,Potency,[10],inactive
same,max response,[12],20.3% (inactive)
same,Potency,[13],inactive
same,Potency,[14],inactive
same,Potency,[15],inactive
same,Potency,[16],inactive
same,Potency,[18],inactive
O=C(O)c1ccc2cc(C(=O)O)ccc2c1,Potency,[1],inactive
same,Potency,[2],inactive
same,Potency,[3],inactive
same,Potency,[4],inactive
same,Potency,[6],inactive
same,Potency,[7],inactive
same,Potency,[8],inactive
same,Potency,[9],inactive
same,Potency,[10],inactive
same,max response,[12],7.36% (inactive)
same,Potency,[13],inactive
same,Potency,[14],inactive
same,Potency,[15],inactive
same,Potency,[16],inactive
same,Potency,[17],inactive
Nc1nc(N)nc(-c2cc(Cl)ccc2Cl)n1,Potency,[1],inactive
same,Potency,[2],inactive
same,Potency,[3],inactive
same,Potency,[4],inactive
same,Potency,[5],inactive
same,Potency,[6],inactive
same,Potency,[7],inactive
same,Potency,[8],inactive
same,Potency,[9],inactive
same,Potency,[10],inactive
same,max response,[12],3.58% (inactive)
same,Potency,[13],inactive
same,Potency,[14],inactive
same,Potency,[15],inactive
same,Potency,[16],inactive
same,Potency,[18],inactive
CCc1cccc(CC)c1NC(=O)CN(CC(=O)O)CC(=O)O,Potency,[1],inactive
same,Potency,[2],inactive
same,Potency,[3],inactive
same,Potency,[4],inactive
same,Potency,[5],inactive
same,Potency,[6],inactive
same,Potency,[7],inactive
same,Potency,[8],inactive
same,Potency,[10],inactive
same,Potency,[11],inactive
same,max response,[12],1.69% (inactive)
same,Potency,[13],inactive
same,Potency,[14],inactive
same,Potency,[15],inactive
same,Potency,[16],inactive
same,Potency,[17],inactive
CCO[Si](OCC)(OCC)OCC,Potency,[1],inactive
same,Potency,[2],inactive
same,Potency,[3],inactive
same,Potency,[4],inactive
same,Potency,[5],inactive
same,Potency,[6],inactive
same,Potency,[7],inactive
same,Potency,[8],inactive
same,Potency,[9],inactive
same,Potency,[10],inactive
same,Potency,[11],inactive
same,max response,[12],3.28% (inactive)
same,Potency,[13],inactive
same,Potency,[15],inactive
same,Potency,[16],inactive
same,Potency,[17],inactive
CC(=O)OCC=C(C)C,Potency,[1],inactive
same,Potency,[2],inactive
same,Potency,[3],inactive
same,Potency,[4],inactive
same,Potency,[5],inactive
same,Potency,[6],inactive
same,Potency,[7],inactive
same,Potency,[8],inactive
same,Potency,[9],inactive
same,Potency,[10],inactive
same,Potency,[11],inactive
same,max response,[12],-1.54% (inactive)
same,Potency,[13],inactive
same,Potency,[15],inactive
CCCCC(CC)COC(=O)CCCCC(=O)OCc1ccccc1 (stereo not drawn),Potency,[1],inactive
same,Potency,[2],inactive
same,Potency,[3],inactive
same,Potency,[4],inactive
same,Potency,[5],inactive
same,Potency,[6],inactive
same,Potency,[7],inactive
same,Potency,[8],inactive
same,Potency,[9],inactive
same,Potency,[10],inactive
same,Potency,[11],inactive
same,max response,[12],-2.79% (inactive)
same,Potency,[13],inactive
same,Potency,[15],inactive
same,Potency,[16],inactive
same,Potency,[18],inactive
CCCC1CCC(=O)CC1,Potency,[1],inactive
same,Potency,[2],inactive
same,Potency,[3],inactive
same,Potency,[4],inactive
same,Potency,[5],inactive
same,Potency,[6],inactive
same,Potency,[7],inactive
same,Potency,[9],inactive
same,Potency,[10],inactive
same,Potency,[11],inactive
same,max response,[12],11.1% (inactive)
same,Potency,[14],inactive
same,Potency,[15],inactive
same,Potency,[16],inactive
same,Potency,[17],inactive
CCCCCCCCCCCCCCCC[N+](C)(C)CC,Potency,[1],inactive
same,Potency,[2],inactive
same,Potency,[4],101 µM (active) and 49.2 µM (active)
same,Potency,[19],17.3 µM (active) and 10.6 µM (active)
same,"activity change, positive = activation",[20]; at 42.5 µM (top of the series),-55.4% (inactive)
same,"activity change, positive = activation",[20]; at 92.4 µM (top of the series),-72.7% (inactive)
same,Potency,[6],4.91 µM (active) and 4.77 µM (active)
same,Potency,[7],inactive
same,Potency,[8],19.6 µM (active) and 19 µM (active)
same,Potency,[10],21.9 µM (active) and 6.74 µM (active)
same,Potency,[11],55.1 µM (active)
same,Potency,[12],4.38 µM (active) and 3.38 µM (active)
same,Potency,[15],21.9 µM (active) and 21.3 µM (active)
same,Potency,[16],24.6 µM (active) and 21.3 µM (active)
same,Potency,[17],15.5 µM (active) and 19 µM (active)
same,Potency,[18],inactive
Fc1ccc(C(c2ccc(F)cc2)N2CCNCC2)cc1,Potency,[1],inactive
same,Potency,[2],inactive
same,Potency,[4],inactive
same,Potency,[7],inactive
same,Potency,[9],inactive
same,Potency,[10],inactive
same,Potency,[11],inactive
same,Potency,[15],inactive
CCCCCCCCCCCCCC[N+](C)(C)C,Potency,[1],42.2 µM (active)
same,Potency,[2],inactive
same,Potency,[4],38.8 µM (active) and 50.4 µM (active)
same,Potency,[19],2.64 µM (active) and 4.32 µM (active) and 8.41 µM (active)
same,"activity change, positive = activation",[20]; at 42.5 µM (top of the series),-50% (inactive)
same,"activity change, positive = activation",[20]; at 92.4 µM (top of the series),-78.5% (inactive) and -74.4% (inactive)
same,Potency,[6],9.44 µM (active) and 12.3 µM (active) and 2.13 µM (active)
same,Potency,[7],inactive
same,Potency,[8],7.5 µM (active) and 17.4 µM (active) and 23.9 µM (active)
same,Potency,[9],29.9 µM (active) and 48.9 µM (active) and 26.8 µM (active)
same,Potency,[10],21.1 µM (active) and 6.91 µM (active)
same,Potency,[11],18.8 µM (active) and 54.9 µM (active) and inactive
same,Potency,[12],3.35 µM (active) and 4.89 µM (active) and 2.13 µM (active)
same,Potency,[13],37.6 µM (active) and 48.9 µM (active) and 26.8 µM (active)
same,Potency,[14],16.8 µM (active) and 43.6 µM (active) and 23.9 µM (active)
same,Potency,[15],9.44 µM (active) and 19.5 µM (active) and 23.9 µM (active)
same,Potency,[16],10.6 µM (active) and 19.5 µM (active) and 23.9 µM (active)
same,Potency,[18],inactive
Cc1ccc(C)cc1,Potency,[1],inactive
same,Potency,[3],inactive
same,Potency,[4],inactive
same,Potency,[19],inactive
same,"activity change, positive = activation",[20]; at 92.4 µM (top of the series),0.373% (inactive)
same,Potency,[5],inactive
same,Potency,[6],inactive
same,Potency,[7],inactive
same,Potency,[8],inactive
same,Potency,[9],inactive
same,Potency,[10],inactive
same,Potency,[11],inactive
same,max response,[12],12.3% (inactive)
same,Potency,[13],inactive
same,Potency,[14],inactive
same,Potency,[15],inactive
same,Potency,[16],inactive
same,Potency,[17],inactive
same,Potency,[18],inactive
